Results: PubChem BioAssay AID2402 (Southern Research Specialized Biocontainment Screening …, 2010)
Entries with a potency or affinity are not part of this list. The source made the active and inactive calls.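 How the source made its calls: active means viability below 70% at one or more tested doses; inactive means viability above 70% at every dose tested.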

assay: cytotoxicity of synthesized analogs in Vero cells, SAR follow-up, cytotoxicity control for West Nile virus antiviral project, cell-based, set II (AID 2402); settings: Vero E6 viability, CellTiter-Glo, 72 h; series mostly up to 100 µM; viability: at the top concentration

Row | SMILES | viability
1 | CC1(O)c2cc(Br)ccc2N=C2CCCN21 (stereo not given) | 73.1% (inactive)
2 | O=C(CSc1nc2ccccc2c(=O)n1-c1ccc(F)cc1)Nc1ccc2c(c1)OCCO2 | 80.1% (inactive)
3 | O=c1c2cccc(Cl)c2nc2n1CCC2 | 81.5% (inactive)
4 | Cc1cccc2c(=O)n3c(nc12)CCC3 | 82.8% (inactive)
5 | Cc1cccc2nc3n(c(=O)c12)CCC3 | 87.6% (inactive)
6 | O=[N+]([O-])c1ccc2c(c1)C(O)N1CCCC1=N2 (stereo not given) | 77.9% (inactive)
7 | Cc1cc(OC(=O)c2c(F)cccc2F)n(Cc2ccccc2)n1 | 94% [at 200 µM] (inactive)
8 | OC1c2cc(I)ccc2N=C2CCCN21 (stereo not given) | 106% [at 200 µM] (inactive)
9 | Cc1ccc2nc3n(c(=O)c2c1)CCC3 | 76.8% (inactive)
10 | Nc1ccc2nc3n(c(=O)c2c1)CCC3 | 88.1% (inactive)
11 | COc1ccc(NC(=O)CSc2nc3ccccc3c(=O)n2-c2ccc(F)cc2)cc1 | 82% (inactive)
12 | CC(=O)Nc1ccc2nc3n(c(=O)c2c1)CCC3 | 86.2% (inactive)
13 | O=c1c2c(F)cccc2nc2n1CCC2 | 102% (inactive)
14 | O=C(CSc1nc2ccccc2c(=O)n1-c1ccccc1)Nc1ccc2c(c1)CCC2 | 78.5% (inactive)
15 | COc1ccccc1NC(=O)CSc1nc2ccccc2c(=O)n1-c1ccc(F)cc1 | 101% (inactive)
